High-throughput results as filed in PubChem BioAssay.
An excerpt weighted towards active compounds, which were near 6.3% of everything screened.
NADH enzymes – inhibitors of PK/LDH coupling enzymes, profiling panel, artefact control, biochemical, MLSMR library | coupled PK/LDH NADH assays, four targets | IC50, µM (highest dose often 10 µM), inactives show top-dose inhibition | 0.02% of 65,000 active | AID 774, 2007;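 active = single-dose screening hits from any of four coupled enzyme assays that gave an IC50 when retested across doses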;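 also: the DPM-DC format reads NADH fluorescence rather than 340 nm absorbance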
PMK inhibit – S. pneumoniae PMK inhibitors, primary screen, biochemical, mevalonate pathway, pilot trial included. 0.49% of 65,000 active. inhibition, % at 10 µM. purified PMK, PK/LDH-coupled NADH absorbance 340 nm. phosphomevalonate kinase (Streptococcus pneumoniae D39);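 active = top-ranked compounds by inhibition in the single 10 µM screen, taking a fixed number of the strongest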;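 also: 0% = full reaction with DMSO carrier and 100% = background rate without enzyme reaction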
Autofluor 339 – intrinsic fluorescence of library compounds, ex339/em460 – biochemical, MLSMR library, data from DPM-DC assay, artefact control, profiling panel; compound autofluorescence, ex339/em460 nm, NADH buffer; stronger effect = higher value; 1 = no-compound wells, NADH background; fluorescence fold increase at 10 µM; 5.5% of 65,000 active; AID 709, 2007;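 active = at 10 µM, mean starting fluorescence two-fold or more over control wells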;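 also: signal is the first read of a kinetic run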
Abs 340nm – compound light absorbance at 340 nm, profiling panel, artefact control, biochemical, MLSMR library, data from PS, PMK, MK assays | 65,000 tested, under 10 active | compound absorbance at 340 nm, fold over control | fold change at 10 µM;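 active = at 10 µM dose, initial 340 nm absorbance at least 2 fold that of control wells; inactive = change under 2 fold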;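 also: initial absorbance extrapolated from kinetic A340 decline of NADH oxidation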
DPM-DC inhibit – S. pneumoniae DPM-DC inhibitors, primary screen, biochemical, PK/LDH-coupled NADH fluorescence | calls only at 10 µM | purified DPM-DC | diphosphomevalonate decarboxylase (Streptococcus pneumoniae D39) | 0.49% of 65,000 active;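 active = the 320 compounds with the highest percent inhibition in the single-dose primary screen, excluding strongly autofluorescent ones, cut at about 32% in these data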;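 also: kinetic rate of NADH fluorescence loss reporting ADP formed by the decarboxylase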
MK inhibit – S. pneumoniae MK inhibitors, primary screen, biochemical, PK/LDH-coupled NADH absorbance. purified MK, PK/LDH-coupled NADH absorbance 340 nm. mevalonate kinase [Streptococcus pneumoniae D39]. 0.48% of 65,000 active. inhibition, % at 10 µM. AID 555, 2006;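 active = ranked among the strongest by inhibition in the single 10 µM screen, a fixed top-ranked set picked for dose follow-up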
The depositor's hits bear a star; i = inactive; nt = no result shown; + = active, no number.

SMILES	NADH enzymes	PMK inhibit	Autofluor 339	Abs 340nm	DPM-DC inhibit	MK inhibit
CC1CCCN(S(=O)(=O)c2cccc(-c3cn4cccnc4n3)c2)C1 (stereo not drawn)	13.0%	11.0	3.59*	1.09	nt	14.0
c1ccc2[nH]c(-c3cscn3)nc2c1	2.0%	3.0	0.99	0.97	i	4.0
CCOC(=O)c1cccc(NC(=O)c2cc3sccc3n2C)c1	7.0%	13.0	1.11	0.99	i	6.0
CCCc1cc(=O)n2c(nc3ccccc32)[nH]1	4.0%	4.0	3.89*	1.03	nt	4.0
CS(=O)CSc1nc2c(cc1C#N)CCCC2 (stereo not drawn)	5.0%	9.0	1.11	0.97	i	5.0
O=C(OCC(=O)N1CCN(C(=O)c2ccco2)CC1)c1cc(-c2ccc(F)cc2)nc2ccccc12	11.0%	16.0	2.08*	1.06	nt	6.0
COc1cc(N2C(=O)NC3CC2(C)Oc2ccc(Br)cc23)cc(OC)c1OC (stereo not drawn)	0.0%	0.0	1.14	1.03	i	0.0
CCOc1cc(S(=O)(=O)NCCc2cccc(C)c2)c(OCC)cc1-n1cnnn1	8.0%	11.0	3.66*	1	nt	4.0
COc1ccc(CN2CCCC(C(=O)N3CCCC3)C2)cc1 (stereo not drawn)	3.0%	10.0	1.06	1.03	i	0.0
Cc1oc(C(=O)O)cc1COc1ccc2c3c(c(=O)oc2c1C)CCCC3	11.0%	12.0	2.19*	1.05	nt	9.0
O=C(Nc1ccc(N2CCOCC2)c(F)c1)c1ccncc1	3.0%	9.0	1.05	1.03	i	5.0
O=C(NCc1ccco1)c1cnc2n(c1=O)CCS2	3.0%	3.0	1.01	1.01	i	1.0
CCc1c(C)nc(N)n2c(SCC(=O)N3CCN(c4ccccc4F)CC3)nnc12	4.0%	7.0	1.11	1	i	nt
CC1=CC(C#N)(C#N)C(C#N)(C#N)C(c2ccccc2)N1 (stereo not drawn)	16.0%	10.0	3.1*	1.02	i	11.0
CN(C)C(CNC(=O)c1cccnc1Sc1ccccc1)c1ccco1 (stereo not drawn)	5.0%	15.0	1.16	0.99	i	1.0
CSc1nc2ccc3nc(NC(=O)c4cccs4)sc3c2s1	10.0%	13.0	4.55*	1.08	nt	7.0
O=C(CSc1nnc(-c2cccnc2)n1-c1ccccc1)Nc1ccccn1	5.0%	10.0	1.04	1.04	i	6.0
Cc1nc2sccn2c1-c1csc(NCc2ccccc2)n1	5.0%	9.0	1.17	1.06	i	nt
COc1cc(C(=O)N(Cc2cc3ccccc3[nH]c2=O)CC2CCCO2)cc(OC)c1OC (stereo not drawn)	9.0%	14.0	1.26	1.02	i	9.0
O=C(c1cc2nc(-c3ccco3)cc(C(F)(F)F)n2n1)N1CCN(c2ccccc2)CC1	2.0%	1.0	1.24	1.11	i	3.0
COc1ccccc1CNC(=O)c1cnc2ccccn2c1=O	8.0%	1.0	1.72	1.16	i	7.0
Cc1ccccc1N(CC(=O)NCC1CCCO1)C(=O)C1(C)CC(=O)N=C2C=CC=CN21 (stereo not drawn)	6.0%	12.0	3.3*	0.99	nt	17.0
Cn1c(=O)oc2cc(S(=O)(=O)Nc3ccc4c(c3)OCO4)ccc21	9.0%	11.0	1.14	1.03	i	8.0
O=C(c1cnn2c(C(F)(F)F)cc(-c3ccco3)nc12)N1CCc2ccccc2C1	6.0%	5.0	1.87	1.03	i	9.0
Cc1ccc(C2C=C(c3ccc4c(c3)OCO4)Nc3ncnn32)cc1 (stereo not drawn)	8.0%	5.0	2.96*	1.11	i	0.0
SMILES	NADH enzymes	PMK inhibit	Autofluor 339	Abs 340nm	DPM-DC inhibit	MK inhibit
O=C(Cn1nnc(-c2ccccc2NC(=O)c2cccs2)n1)Nc1ccccc1	13.0%	15.0	2.44*	0.99	i	11.0
Cc1cc(C)c(N2CCN(S(=O)(=O)N3CCCCCC3)CC2)c(C)c1	1.0%	0.0	1.06	1.07	i	4.0
Cc1ccc(OCC(=O)Nc2ccc(-c3nc4ncccc4o3)cc2)c(C)c1	0.0%	0.0	2.17*	1.16	nt	0.0
CCOC(=O)N1CCC2(CC1)C(C#N)=C(N)Oc1c2c(C)nn1-c1cccc(Cl)c1	2.0%	3.0	1.07	1.04	i	2.0
O=c1c2c(nc3c(-c4cccc5ccccc45)c[nH]n13)CCC2	8.0%	2.0	3.62*	1.11	nt	13.0
OC(CNCC(c1ccco1)N1CCCCC1)c1ccccc1 (stereo not drawn)	13.0%	9.0	1.21	1.02	i	31.0
CCOC(=O)c1[nH]c2ccc(OC)cc2c1NC(=O)CN1CCN(c2ccccn2)CC1	25.0%	41.0	1.97	1.02	+	0.0
COc1ccc(C2(O)CCN(C(=O)c3ccc4c(c3)OCO4)CC2)cc1	6.0%	16.0	1.07	1.02	i	3.0
CCC(C)NC(=O)CS(=O)Cc1nc(-c2ccccc2C)oc1C (stereo not drawn)	8.0%	13.0	1	1.01	i	9.0
CCN(CC)CCCNC(=O)c1cc2c(-c3ccc(Cl)cc3)nn(C)c2s1	2.0%	1.0	2.14*	1.09	nt	2.0
CC(=O)COc1ccc2c3c(c(=O)oc2c1C)CCCCC3	5.0%	3.0	3.79*	1.16	nt	7.0
CCCC(C(=O)NC1CCCC1)N(CCCN1CCOCC1)C(=O)c1snc(C(N)=O)c1N (stereo not drawn)	10.0%	11.0	2.16*	1.04	i	0.0
CCc1nc2ccccc2n1Cc1cc(=O)n2cc(C)ccc2n1	10.0%	16.0	3.43*	1.11	i	0.0
Cc1ccccc1NC(=O)CN1C(=O)COc2ccc(Cl)cc21	0.0%	0.0	1.1	1.04	i	0.0
CCc1ccc(CN(C)CCc2ccccn2)cc1	7.0%	0.0	1.04	1.01	i	52.0*
COc1ccc2[nH]c(=O)c(CN(CCCN3CCOCC3)C(=O)NCc3ccccc3)cc2c1	13.0%	14.0	3.27*	1.05	i	7.0
COc1ccc(C(=O)c2coc3ccc(O)c(CN4CCOCC4)c23)cc1	2.0%	1.0	1.04	1.04	i	6.0
CCOC(=O)C1=C(C)NC(=O)NC1c1cc(C)sc1C (stereo not drawn)	6.0%	6.0	1.12	1	i	7.0
N#Cc1cc2cc3c(cc2nc1N1CCOCC1)OCO3	5.0%	10.0	3.76*	1.05	nt	0.0
